Screening data from PubChem BioAssay.
Compounds with a hit are over-represented: about 3.1% of the library has one in this group of screens.
KAT2A inh – GCN5L2 (KAT2A) acetyltransferase inhibition; Q92830; GCN5L2 HAT assay, ThioGlo1 CoA-SH fluorescence; Potency, µM (titrated, usually from 58.9 µM), inactives show at the highest dose activity change, negative = inhibition, actives largely listed as inhibitors; actives 0.21% (n = 390,000); AID 504327; note: potency is the fitted concentration of half-maximal effect
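Fluorescence readout, Ex340nm/Em540nm: ThioGlo1 (50uM final) reacts with free CoA thiol released as 20nM GCN5L2 acetylates H3(1-25) peptide (75uM) using acetyl-CoA (70uM). Compound and enzyme sat 15 min beforehand; 20 min room-temperature reaction.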
PLK1 PBD inh – PLK1 (human) polo-box domain binding inhibition | Plk1 PBD binding of FITC phosphopeptide, fluorescence polarization | Potency, µM, without a hit: max response, negative = inhibition, usual class: inhibitors | actives 2.8% (n = 360,000) | AID 720504; note: potency is the fitted concentration of half-maximal effect; series mostly up to about 57 µM; nearly all actives have a fitted effect of over 65% in size
Target sequence (P53350 whole entry, looked up, the tested form may be a part): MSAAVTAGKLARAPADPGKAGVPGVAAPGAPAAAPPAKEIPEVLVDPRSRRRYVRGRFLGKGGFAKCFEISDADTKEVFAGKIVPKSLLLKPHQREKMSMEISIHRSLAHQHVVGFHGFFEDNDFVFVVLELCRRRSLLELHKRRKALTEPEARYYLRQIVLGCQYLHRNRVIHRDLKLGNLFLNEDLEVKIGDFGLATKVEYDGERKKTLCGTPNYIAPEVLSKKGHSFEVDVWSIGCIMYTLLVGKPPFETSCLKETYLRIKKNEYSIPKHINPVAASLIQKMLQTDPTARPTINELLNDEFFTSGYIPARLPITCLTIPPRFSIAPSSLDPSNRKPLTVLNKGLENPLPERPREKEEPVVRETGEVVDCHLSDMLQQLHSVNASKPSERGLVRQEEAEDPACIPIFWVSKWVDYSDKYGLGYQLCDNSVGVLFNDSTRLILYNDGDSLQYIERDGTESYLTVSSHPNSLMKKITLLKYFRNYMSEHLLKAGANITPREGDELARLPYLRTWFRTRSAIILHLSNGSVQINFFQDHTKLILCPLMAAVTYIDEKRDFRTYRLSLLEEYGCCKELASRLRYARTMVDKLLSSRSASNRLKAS
PI4K2A inh – blocks human PI4K2A kinase activity; Q9BTU6; purified PI4K2A, ADP-Glo luminescence, 1 h; stronger effect = lower value; activity change, negative = inhibition, % at 76.9 µM; actives 0.13% (n = 420,000); AID 1346378; in the data active = activity change below about -50%; inconclusive = mostly about -30% to -49%;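 note: -100% = wells without enzyme as full effect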
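Compounds are screened against recombinant PI4K2A using PI as substrate and ATP, the latter dispensed at 300 microM. Reactions run one hour at ambient temperature before ADP-Glo detection; full inhibition defined by wells lacking enzyme.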
GLS inhibitor – blocks human kidney-isoform glutaminase activity; O94925; GLS enzymatic activity, qHTS titration; Potency, µM (series often up to 45.5 µM), inactives show at the top dose activity change, negative = inhibition, actives largely listed as inhibitors; actives 0.21% (n = 410,000); AID 624170; note: potency is the fitted concentration of half-maximal effect
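Compounds were pin-transferred onto hKGA, after which L-glutamine (1 mM solution) and a detection mix of glutamate oxidase, HRP and Amplex Red were added. Initial and 30 min RT fluorescence reads were collected.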
VDR inhibitor – vitamin D3 receptor (human) inhibition | P11473 | VDR-SRC2-3 peptide fluorescence polarization, 2 h | Potency, µM, for the others: max response, negative = inhibition, usual class: inhibitors | actives 0.93% (n = 400,000) | AID 504847; note: potency is the fitted concentration of half-maximal effect
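FP read-out; VDR + SRC2-3 coactivator peptide; 23 nl compound by pintool; 2 h RT incubation; reagents held at 4 deg C, protected from light.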
* marks the source's active call; other numbers are inactive results; u = inconclusive; x = not tested or not shown; [ ] = dose if it differs, or a comment. Unless noted, calls come from the whole dose curve; as a rule, active = well fitted curve in the direction sought with a large enough effect; inconclusive = small, poorly fitted or top-dose-only effect, or another doubt; inactive = no such curve, though single readings can be large; an effect the other way counts as inactive or inconclusive. Unless noted, % is set by controls: 0 for no effect and ±100 for the full control effect.

SMILES | KAT2A inh | PLK1 PBD inh | PI4K2A inh | GLS inhibitor | VDR inhibitor
O=C(Nc1ccccc1)c1c(F)cccc1F | -0.1% | -0.3% | 1.8 | 21.3% | -4.7%
CC[C@H](C)[C@H](NC(=O)[C@H](Cc1ccc(O)cc1)NC(=O)[C@@H](NC(=O)[C@H](CCCN=C(N)N)NC(=O)[C@@H](N)CC(=O)O)C(C)C)C(=O)N[C@@H](Cc1cnc[nH]1)C(=O)N1CCC[C@H]1C(=O)N[C@@H](Cc1ccccc1)C(=O)N[C@@H](Cc1cnc[nH]1)C(=O)N[C@@H](CC(C)C)C(=O)O | 9.5% | x | x | x | -4.0%
NC(=O)c1ccccc1NC(=O)c1ccccc1Cl | -15.0% | -7.8% | 82.3 | -2.5% | -10.1%
CC1CCN(C(=O)CSc2nncn2-c2ccccn2)CC1 | -3.4% | 26.7µM* | -3.1 | x | u
CCCCCn1c(=O)[nH]c2cc(C(=O)N3CCN(c4cccc(Cl)c4)CC3)ccc2c1=O | 0.4% | x | -1.5 | -0.2% | -1.1%
COc1ccc(Oc2ncc3nc(CCc4ccccc4)c(=O)n(C[C@H]4CCCO4)c3n2)cc1 | -14.9% | x | x | x | -2.8%
OCCC1CN(CCCn2cccn2)CCN1C1CCCCC1 (centres undefined) | 25.1µM* | -6.5% | -4.3 | -1.0% | -0.3%
COc1ccc(NC(=O)CSc2nc(-c3cccs3)cc(C(F)(F)F)n2)cc1OC | -3.1% | x | 0.4 | -12.9% | 4.6%
CCOC(=O)C1CCN(C(=O)C(Cc2ccc3c(c2)OCO3)NC(C)=O)CC1 (centres undefined) | x | x | -4.0 | x | x
Cc1ccc(-n2nc(C)c3c2NC2=C(C(=O)CC(C)(C)C2)C3c2ccccc2OCC(=O)O)cc1 (centres undefined) | -8.3% | 26.7µM* | 6.1 | u | -27.4%
COc1cccc(/C=C2/C(=O)NN(c3ccc(F)cc3)C2=O)c1 | 10.1% | 5.32µM* | -3.2 | -27.7% | 44.7µM*
Cc1ccc2c(c1)c(-c1ccccc1)nc1nnnn12 | -1.6% | 23.8µM* | -0.9 | 6.5% | -9.4%
CCN(CC)S(=O)(=O)c1ccc(N2CCOCC2)c(NC(=S)NC(=O)c2ccco2)c1 | -14.7% | 23.8µM* | 1.0 | -21.2% | u
CCN(C)c1nc(C)nc2c1nnn2Cc1ccccc1 | x | x | 0.0 | x | x
O=C(COC(=O)Cc1ccsc1)Nc1cccc(Cl)c1 | -5.9% | 3.1% | 0.4 | -1.0% | 0.7%
O=C(NC1CCCCN(Cc2ccc(Cl)cc2)C1=O)c1ccccc1-c1ccc(Cl)c(Cl)c1 (centres undefined) | x | x | -1.3 | x | x
COCCn1c(C)cc(C2=NNC(=Nc3ccccc3)SC2)c1C | -0.6% | -15.2% | -51.6* | 21.0% | 8.4%
CCc1c(C)sc(NC(=O)c2cc(C(C)C)on2)c1C#N | -11.9% | u | 6.8 | 17.1% | -6.1%
Cc1ccc(-n2ncc(C(=O)N3CCN(Cc4ccccc4)CC3)c2C2CCN(C(=O)OC(C)(C)C)CC2)c(C)c1 | 21.6% | x | -1.1 | -7.1% | 9.4%
COC1=CC(=NCl)C=CC1=NCl | x | 13.4µM* | u | u | x
O=C(COc1ccc(Br)cc1)Nc1nnc(-c2cccnc2)s1 | -0.8% | 29.9µM* | 8.0 | 6.2% | u
FC(F)(F)c1ccccc1Cc1c(-c2cccc(Cl)c2)nc2ccc(Br)cn12 | x | 4.4% | -3.7 | 2.9% | x
CC(C)C(Sc1nc(-c2ccccc2)cc(-c2ccccc2)c1C#N)C(=O)O (centres undefined) | u | 18.9µM* | 0.0 | 0.0% | -7.1%
CCn1c2ccccc2c2cc(NC(=O)CSc3nnc(-c4cccc(OC)c4)n3N)ccc21 | -0.5% | -6.4% | 0.4 | -7.6% | 13.3%
S=c1nc[nH]c2c1ncn2C1CCCO1 (centres undefined) | -1.3% | 26.7µM* | 9.2 | -1.0% | u
SMILES | KAT2A inh | PLK1 PBD inh | PI4K2A inh | GLS inhibitor | VDR inhibitor
O=C(CSc1nnc(-c2cccnc2)n1Cc1ccco1)NCc1ccc2c(c1)OCO2 | 1.8% | -3.3% | -0.7 | 1.5% | 5.3%
Cc1ccccc1C(=O)NCc1ccc2c(c1)CCN2C(=O)c1ccc(F)cc1 | -0.8% | x | -2.6 | -0.2% | 13.8%
CCN(C(=O)CSc1nnc(-c2cccnc2)n1Cc1ccco1)c1ccccc1C | x | x | -2.1 | x | x
CCn1nc(C)c(CNC(=O)c2cc(COc3ccccc3SC)on2)c1C | -4.1% | -0.3% | 5.9 | -2.1% | -5.4%
Cc1ccc(C(=O)Nc2nc(=O)n(C(=O)c3ccccc3Cl)s2)cc1 | 2.4% | u | -5.8 | 1.4% | 17.8µM*
CCOc1ccc(CCNC(=O)c2c(C)oc3ncnc(N4CCOCC4)c23)cc1 | -1.5% | x | -0.9 | 7.2% | 1.9%
O=S(=O)(c1ccc(N2CCC(c3ccc(Cl)cc3)=N2)cc1)N(CCO)CCO | -21.4% | 29.9µM* | 2.7 | -3.9% | 3.3%
Cc1cccc(OCCN2C(=O)C(=O)c3cc(C)ccc32)c1 | -2.2% | -25.2% | 38.1 | -12.9% | 70.8µM*
CC(C)CSc1nnc(-c2ccco2)n1C | x | x | -1.4 | x | x
Cc1ccc(C(=O)O/N=C(\N)c2ccccn2)cc1 | -1.3% | -6.3% | -85.8* | 5.3% | -6.2%
